In the supplement of paper PMC9694430:

Legend:
Assay in all cases: thermal shift delta Tm vs DMSO control; higher = stronger stabilization (binding)
Conditions in all cases: 12.5 µM; protein concentration 2 µM
LOC_OS01G01410-cb001 = system: LOC_OS01G01410-cb001
Outline: (§1)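 Rice kinase domain constructs, made in E. coli and purified, were placed in 96-well plates at 2 μM in 19.5 μl of 100 mM potassium phosphate pH 7.5, 150 mM NaCl, 10% glycerol and 5 × SYPRO Orange, with compound in DMSO. A temperature ramp from 25°C to 95°C at 0.05°C/s was used for differential scanning fluorimetry. The melting temperature shift is a triplicate mean compared with DMSO-only protein, derived from Boltzmann fits.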

LOC_OS01G02750-cb003 = system: LOC_OS01G02750-cb003
Outline: as §1

LOC_OS01G10900-cb004 = system: LOC_OS01G10900-cb004
Outline: as §1

LOC_OS01G13800-cb001 = system: LOC_OS01G13800-cb001
Outline: as §1

LOC_OS01G14860-cb001 = system: LOC_OS01G14860-cb001
Outline: as §1

LOC_OS01G21960-cb002 = system: LOC_OS01G21960-cb002
Outline: as §1

LOC_OS01G39600-cb002 = system: LOC_OS01G39600-cb002
Outline: as §1

LOC_OS01G48390-cb002 = system: LOC_OS01G48390-cb002
Outline: as §1

LOC_OS01G51400-cb002 = system: LOC_OS01G51400-cb002
Outline: as §1

LOC_OS01G52050-cb004 = system: T1, LOC_OS01G52050-cb004
T1 sequence (whole entry): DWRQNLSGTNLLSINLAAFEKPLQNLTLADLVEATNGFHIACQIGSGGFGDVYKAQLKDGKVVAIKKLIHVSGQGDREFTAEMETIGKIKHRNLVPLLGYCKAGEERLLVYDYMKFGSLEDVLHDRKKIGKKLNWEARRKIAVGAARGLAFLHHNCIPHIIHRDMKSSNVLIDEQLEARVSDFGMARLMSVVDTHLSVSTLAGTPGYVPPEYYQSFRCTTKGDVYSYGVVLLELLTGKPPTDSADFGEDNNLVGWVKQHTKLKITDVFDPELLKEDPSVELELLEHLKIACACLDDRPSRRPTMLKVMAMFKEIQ
Outline: as §1

LOC_OS01G57100-cb003 = system: LOC_OS01G57100-cb003
Outline: as §1

LOC_OS01G60330-cb001 = system: LOC_OS01G60330-cb001
Outline: as §1

LOC_OS01G60700-cb002 = system: LOC_OS01G60700-cb002
Outline: as §1

LOC_OS01G63280-cb003 = system: LOC_OS01G63280-cb003
Outline: as §1

LOC_OS01G67340-cb003 = system: LOC_OS01G67340-cb003
Outline: as §1

LOC_OS01G70970-cb002 = system: LOC_OS01G70970-cb002
Outline: as §1

LOC_OS02G07810-cb001 = system: LOC_OS02G07810-cb001
Outline: as §1

LOC_OS02G08530-cb003 = system: LOC_OS02G08530-cb003
Outline: as §1

LOC_OS02G14120-cb001 = system: LOC_OS02G14120-cb001
Outline: as §1

LOC_OS02G17970-cb001 = system: LOC_OS02G17970-cb001
Outline: as §1
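Also: purified Escherichia coli-expressed rice kinase domain construct.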

SMILES	thermal shift delta Tm (LOC_OS01G01410-cb001) [°C]	thermal shift delta Tm (LOC_OS01G02750-cb003) [°C]	thermal shift delta Tm (LOC_OS01G10900-cb004) [°C]	thermal shift delta Tm (LOC_OS01G13800-cb001) [°C]	thermal shift delta Tm (LOC_OS01G14860-cb001) [°C]	thermal shift delta Tm (LOC_OS01G21960-cb002) [°C]	thermal shift delta Tm (LOC_OS01G39600-cb002) [°C]	thermal shift delta Tm (LOC_OS01G48390-cb002) [°C]	thermal shift delta Tm (LOC_OS01G51400-cb002) [°C]	thermal shift delta Tm (LOC_OS01G52050-cb004) [°C]	thermal shift delta Tm (LOC_OS01G57100-cb003) [°C]	thermal shift delta Tm (LOC_OS01G60330-cb001) [°C]	thermal shift delta Tm (LOC_OS01G60700-cb002) [°C]	thermal shift delta Tm (LOC_OS01G63280-cb003) [°C]	thermal shift delta Tm (LOC_OS01G67340-cb003) [°C]	thermal shift delta Tm (LOC_OS01G70970-cb002) [°C]	thermal shift delta Tm (LOC_OS02G07810-cb001) [°C]	thermal shift delta Tm (LOC_OS02G08530-cb003) [°C]	thermal shift delta Tm (LOC_OS02G14120-cb001) [°C]	thermal shift delta Tm (LOC_OS02G17970-cb001) [°C]
COc1cc2ncnc(Nc3ccc(F)c(Cl)c3)c2cc1OCCCN1CCOCC1 [Gefitinib (ZD1839)]	1.27	0.13	3.7	0.4	0.18	-0.07	1.46	2.87	0.02	0.77	0.37	0.16	1.04	0.4	-0.59	0.28	0.77	0.6	4.78	0.15
CNC(=O)c1nn(C)c2c1C(C)(C)Cc1cnc(Nc3ccc(N4CCN(C)CC4)cc3)nc1-2	2.97	4.29	7.64	-1.53	0.36	1.9	0.04	1.65	0.17	5.55	1.59	0.33	0.69	-0.14	1.14	0.87	0.68	1.93	4.82	0.05
O=C(Nc1ccccc1C(=O)NC1CCCCNC1=O)c1cc2ccccc2s1 (stereo not given)	-0.16	1.09	0.05	0.44	0.04	0.32	-0.76	-0.09	0.19	-0.05	1.14	1.02	0.65	-0.03	0.41	0.19	0.51	0.19	0.18	0.88
O=C(/C=C/c1ccc(O)c(O)c1)c1ccc(O)cc1O [Butein]	3.34	6.05	1.41	1.88	4.26	3.26	4.11	1.83	2.14	9.01	4.85	7.74	1.12	17.7	7.74	2.95	1.6	1.81	4.14	3.5
N#CC[C@H](C1CCCC1)n1cc(-c2ncnc3[nH]ccc23)cn1	0.74	1.15	0.65	-0.01	1.62	1.47	0.6	0.4	-0.02	0.98	0.48	1.16	0.62	0.56	0.07	0.28	1.11	1.14	3.58	0.47
COc1ccc(S(=O)(=O)N(CCO)c2ccccc2CN(C)C/C=C/c2ccc(Cl)cc2)cc1 [KN-93 Phosphate]	0.65	0.92	0.7	-0.08	0.51	0.96	-0.38	0.66	0.28	0.47	2.05	2.19	0.56	0.11	0.92	0.38	0.44	0.66	0.97	0.03
